Results on 20 sequences are retold here after PMC11006913.

Positions count from the first letter of the chain named.

Common to all, as to experiment: PBM; 200 nM protein, PBS
Holding throughout (settings): dsDNA, one strand shown

Assay [1] concerns the target ALX4 (Homo sapiens, UniProt Q9H161 200-286).
Assay [2] has as its target HOXC10 (Homo sapiens, UniProt Q9NYD6 254-340).
Assay [3] addresses HOXC10 (Homo sapiens, UniProt Q9NYD6 254-340, K271E).
For assay [4], the target named is VAX1 (Homo sapiens, UniProt Q5SQQ9 86-172).
The target in assay [5] is VAX1 (Homo sapiens, UniProt Q5SQQ9 86-172, T142I).
In assay [6] the target is VAX1 (Homo sapiens, UniProt Q5SQQ9 86-172, K157R).
The target of assay [7] is PROP1 (Homo sapiens, UniProt O75360 56-141).
The target in assay [8] is PROP1 (Homo sapiens, UniProt O75360 56-141, R99H).
In assay [9] the target is PROP1 (Homo sapiens, UniProt O75360 56-141, F88S).
Assay [10] concerns the target T1, PAX4 (Homo sapiens, UniProt O43316 9-242, R200K).
T1 sequence: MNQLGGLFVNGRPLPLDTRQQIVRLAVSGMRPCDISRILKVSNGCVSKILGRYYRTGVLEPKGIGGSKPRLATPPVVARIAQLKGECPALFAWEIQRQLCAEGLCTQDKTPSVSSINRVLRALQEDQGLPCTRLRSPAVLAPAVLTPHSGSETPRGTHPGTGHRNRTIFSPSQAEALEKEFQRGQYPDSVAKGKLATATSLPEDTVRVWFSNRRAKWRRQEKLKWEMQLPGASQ

In assay [11] the target is T2, PAX4 (Homo sapiens, UniProt O43316 9-242).
T2 sequence: T1 sequence with K192R

In assay [12] the target is ALX4 (Homo sapiens, UniProt Q9H161 200-286, Q225E).
In assay [13] the target is T3, NKX2-6 (Homo sapiens, UniProt A6NCS4 118-204).
T3 sequence: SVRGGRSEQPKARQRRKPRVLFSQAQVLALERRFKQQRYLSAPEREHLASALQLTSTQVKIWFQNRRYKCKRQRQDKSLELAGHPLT

Assay [14] concerns the target T4, PAX4 (Homo sapiens, UniProt O43316 9-242, R200Q).
T4 sequence: T1 sequence with K192Q

Assay [15] concerns the target T5, PAX4 (Homo sapiens, UniProt O43316 9-242, F177V).
T5 sequence: T1 sequence with F169V, K192R

Assay [16] deals with T6, PAX4 (Homo sapiens, UniProt O43316 9-242, F177Y).
T6 sequence: T1 sequence with F169Y, K192R

In assay [17] the target is T7, NKX2-6 (Homo sapiens, UniProt A6NCS4 118-204, F151L).
T7 sequence: T3 sequence with F34L

The target of assay [18] is T8, PAX4 (Homo sapiens, UniProt O43316 9-242, R227W).
T8 sequence: T1 sequence with K192R, R219W

In assay [19] the target is NKX3-2 (Homo sapiens, UniProt P78367 192-278, P234S).
Assay [20] concerns the target NKX3-2 (Homo sapiens, UniProt P78367 192-278).

Chain of ALX4 (Homo sapiens, UniProt Q9H161 200-286) (Q9H161 200-286): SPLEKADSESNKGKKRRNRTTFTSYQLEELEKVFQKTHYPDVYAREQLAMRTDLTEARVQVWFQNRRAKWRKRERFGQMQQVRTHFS
Chain of VAX1 (Homo sapiens, UniProt Q5SQQ9 86-172) (Q5SQQ9 86-172): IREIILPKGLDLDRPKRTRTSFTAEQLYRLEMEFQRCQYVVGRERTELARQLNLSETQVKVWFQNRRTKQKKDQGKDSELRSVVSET
Chain of VAX1 (Homo sapiens, UniProt Q5SQQ9 86-172, T142I) (Q5SQQ9 86-172 T142I): as the sequence (Q5SQQ9 86-172) above, with T57I counted along it
Chain of HOXC10 (Homo sapiens, UniProt Q9NYD6 254-340, K271E) (Q9NYD6 254-340 K271E): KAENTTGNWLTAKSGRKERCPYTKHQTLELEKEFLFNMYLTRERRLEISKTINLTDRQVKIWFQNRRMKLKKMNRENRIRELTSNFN
Chain of ALX4 (Homo sapiens, UniProt Q9H161 200-286, Q225E) (Q9H161 200-286 Q225E): as the sequence (Q9H161 200-286) above, with Q26E counted along it
Chain of HOXC10 (Homo sapiens, UniProt Q9NYD6 254-340) (Q9NYD6 254-340): as the sequence (Q9NYD6 254-340 K271E) above, with E18K counted along it
Chain of VAX1 (Homo sapiens, UniProt Q5SQQ9 86-172, K157R) (Q5SQQ9 86-172 K157R): as the sequence (Q5SQQ9 86-172) above, with K72R counted along it
Chain of PROP1 (Homo sapiens, UniProt O75360 56-141, F88S) (O75360 56-141 F88S): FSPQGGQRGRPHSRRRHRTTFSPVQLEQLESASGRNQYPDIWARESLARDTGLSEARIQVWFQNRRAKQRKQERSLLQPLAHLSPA
Chain of NKX3-2 (Homo sapiens, UniProt P78367 192-278, P234S) (P78367 192-278 P234S): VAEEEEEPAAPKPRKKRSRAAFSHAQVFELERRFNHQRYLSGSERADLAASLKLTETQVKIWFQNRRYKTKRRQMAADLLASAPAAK
Chain of PROP1 (Homo sapiens, UniProt O75360 56-141) (O75360 56-141): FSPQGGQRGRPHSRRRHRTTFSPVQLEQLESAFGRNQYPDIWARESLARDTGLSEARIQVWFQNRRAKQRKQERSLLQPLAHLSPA
Chain of NKX3-2 (Homo sapiens, UniProt P78367 192-278) (P78367 192-278): as the sequence (P78367 192-278 P234S) above, with S43P counted along it
Chain of PROP1 (Homo sapiens, UniProt O75360 56-141, R99H) (O75360 56-141 R99H): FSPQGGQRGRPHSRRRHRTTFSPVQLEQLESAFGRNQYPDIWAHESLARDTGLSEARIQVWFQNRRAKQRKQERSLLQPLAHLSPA

ATGAATTG: the binding signal in the assay with ALX4 [1] was 11 upbm affinity estimate (log intensity, higher = more binding, comparable within an allelic series).
Regarding CGTCCGCC, the binding signal was 9.96 upbm affinity estimate (log intensity, higher = more binding, comparable within an allelic series) with HOXC10 [2]; 10 upbm affinity estimate (log intensity, higher = more binding, comparable within an allelic series) with HOXC10 [3]; 7.19 upbm affinity estimate (log intensity, higher = more binding, comparable within an allelic series) in the assay with VAX1 [4]; 7.31 upbm affinity estimate (log intensity, higher = more binding, comparable within an allelic series) with VAX1 [5]; 7.05 upbm affinity estimate (log intensity, higher = more binding, comparable within an allelic series) with VAX1 [6].
Take CCGGGGAA: the binding signal in the assay with HOXC10 [2] was 9.93 upbm affinity estimate (log intensity, higher = more binding, comparable within an allelic series); with HOXC10 [3] it was 9.99 upbm affinity estimate (log intensity, higher = more binding, comparable within an allelic series); with VAX1 [4], 7.17 upbm affinity estimate (log intensity, higher = more binding, comparable within an allelic series); with VAX1 [5] it was 7.19 upbm affinity estimate (log intensity, higher = more binding, comparable within an allelic series); in the assay with VAX1 [6], 7.27 upbm affinity estimate (log intensity, higher = more binding, comparable within an allelic series).
Turning to CTCGGCCA, the binding signal in the assay with HOXC10 [2] is 10.1 upbm affinity estimate (log intensity, higher = more binding, comparable within an allelic series); in the assay with HOXC10 [3] it was 10.1 upbm affinity estimate (log intensity, higher = more binding, comparable within an allelic series); with PROP1 [7], 6.9 upbm affinity estimate (log intensity, higher = more binding, comparable within an allelic series); with PROP1 [8], 6.67 upbm affinity estimate (log intensity, higher = more binding, comparable within an allelic series); in the assay with PROP1 [9] it was 6.71 upbm affinity estimate (log intensity, higher = more binding, comparable within an allelic series).
Regarding AATCTCCA, the binding signal in the assay with ALX4 [1] is 9.73 upbm affinity estimate (log intensity, higher = more binding, comparable within an allelic series).
As to CGAAGGCC, the binding signal with ALX4 [1] was 8.29 upbm affinity estimate (log intensity, higher = more binding, comparable within an allelic series); with PAX4 [10] it was 9.2 upbm affinity estimate (log intensity, higher = more binding, comparable within an allelic series); with PAX4 [11] it was 9.31 upbm affinity estimate (log intensity, higher = more binding, comparable within an allelic series); with ALX4 [12], 8.19 upbm affinity estimate (log intensity, higher = more binding, comparable within an allelic series); with NKX2-6 [13], 9.35 upbm affinity estimate (log intensity, higher = more binding, comparable within an allelic series); with PAX4 [14], 9.3 upbm affinity estimate (log intensity, higher = more binding, comparable within an allelic series). In addition, the binding signal with PAX4 [15] is 9.19 upbm affinity estimate (log intensity, higher = more binding, comparable within an allelic series); with PAX4 [16], 9.09 upbm affinity estimate (log intensity, higher = more binding, comparable within an allelic series); in the assay with NKX2-6 [17], 9.28 upbm affinity estimate (log intensity, higher = more binding, comparable within an allelic series); with PAX4 [18], 9.29 upbm affinity estimate (log intensity, higher = more binding, comparable within an allelic series).
For the sequence CGGATAAC, the binding signal in the assay with ALX4 [1] was 9.46 upbm affinity estimate (log intensity, higher = more binding, comparable within an allelic series).
As to TGATGGCA, the binding signal is 10.7 upbm affinity estimate (log intensity, higher = more binding, comparable within an allelic series) in the assay with HOXC10 [2]; 9.08 upbm affinity estimate (log intensity, higher = more binding, comparable within an allelic series) with VAX1 [4]; 8.72 upbm affinity estimate (log intensity, higher = more binding, comparable within an allelic series) with VAX1 [5].
Turning to AAGTTTAC, in the assay with ALX4 [1], the binding signal is 9.93 upbm affinity estimate (log intensity, higher = more binding, comparable within an allelic series).
Still for that read-out and setting: in the case of ATATAGTC it was 8.99 upbm affinity estimate (log intensity, higher = more binding, comparable within an allelic series).
Same read-out and setting: in the case of CCCATAAC it was 9.61 upbm affinity estimate (log intensity, higher = more binding, comparable within an allelic series); in that of AGTTAGTG, 10.4 upbm affinity estimate (log intensity, higher = more binding, comparable within an allelic series).
On to ATAACAAG, for which the binding signal with ALX4 [1] is 10.9 upbm affinity estimate (log intensity, higher = more binding, comparable within an allelic series).
As to AAGTACCG, the binding signal in the assay with HOXC10 [2] is 11 upbm affinity estimate (log intensity, higher = more binding, comparable within an allelic series); in the assay with NKX3-2 [19], 12.4 upbm affinity estimate (log intensity, higher = more binding, comparable within an allelic series); in the assay with NKX3-2 [20], 12.5 upbm affinity estimate (log intensity, higher = more binding, comparable within an allelic series).
Take GAGGGAGC: the binding signal in the assay with ALX4 [1] is 8.04 upbm affinity estimate (log intensity, higher = more binding, comparable within an allelic series); with ALX4 [12], 8.01 upbm affinity estimate (log intensity, higher = more binding, comparable within an allelic series).
On to CCCCTCTC, for which the binding signal with ALX4 [1] is 8.15 upbm affinity estimate (log intensity, higher = more binding, comparable within an allelic series); with ALX4 [12] it was 8.2 upbm affinity estimate (log intensity, higher = more binding, comparable within an allelic series).
Turning to ACGCGGGA, the binding signal in the assay with ALX4 [1] is 8.23 upbm affinity estimate (log intensity, higher = more binding, comparable within an allelic series); in the assay with ALX4 [12], 8.27 upbm affinity estimate (log intensity, higher = more binding, comparable within an allelic series).
For ACAGCTCT, the binding signal with ALX4 [1] was 8.24 upbm affinity estimate (log intensity, higher = more binding, comparable within an allelic series); in the assay with ALX4 [12] it was 8.19 upbm affinity estimate (log intensity, higher = more binding, comparable within an allelic series).
On to GAGAGGCA, for which the binding signal with ALX4 [1] was 8.02 upbm affinity estimate (log intensity, higher = more binding, comparable within an allelic series); in the assay with ALX4 [12], 8.16 upbm affinity estimate (log intensity, higher = more binding, comparable within an allelic series).
Take ATAACCAA: the binding signal was 10.1 upbm affinity estimate (log intensity, higher = more binding, comparable within an allelic series) with ALX4 [1] and 9.6 upbm affinity estimate (log intensity, higher = more binding, comparable within an allelic series) with ALX4 [12].
